Screens from PubChem.
Rows were chosen to be rich in hits. Some 4.8% of all compounds tested hit in one or more screens of this group.
Beta cell apopt = blocks beta cell apoptosis; INS-1E cytokine-induced death, ATP luminescence, 48 h; percent of positive-control rescue, neutral wells zero; protection from apoptosis, % (test concentration not listed); 0.8% of 300,000 active; AID 435005;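 active means Every replicate reaches about 75%, or at least half do and their mean reaches it too, limit read from the data; inconclusive means At least half of replicates reach the limit but their mean does not; inactive means Under half of replicates reach the limit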;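 further: 0% = cytokine-treated negative control wells and 100% = positive control rescue; higher means more ATP so stronger rescue from cytokine killing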
CSC inhib = blocks cancer stem cells. cancer stem cell-like cells viability, luminescence. inhibition, % at 7.5 µM. 1.1% of 300,000 active. AID 2717; in the data active means inhibition above about 75%; inconclusive means no clear call, values can overlap the other calls; tested in HMLE shEcad cells
MPTP inh = permeability transition pore inhibition; 1.4% of 360,000 active; inhibition, % at 10 µM; isolated mouse mitochondria, Ca2+ swelling absorbance, 30 min;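 active means inhibition of 50% or more, scaled per plate between neutral and stimulator controls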;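 further: 0% = DMSO wells given calcium and 100% = 1 mM EGTA wells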
Calb FLC = C. albicans growth modulation with fluconazole. C. albicans CaCi-2 (fluconazole-resistant clinical isolate) + fluconazole, Alamar Blue growth, 48 h. growth inhibition, % (test concentration not listed). 0.57% of 300,000 active;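 active means growth inhibition above about 58% in most replicates, limit read from the data, passing the limit was not always enough; inconclusive means exactly half the replicates above a set limit; inactive means most replicates below a set limit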;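 further: all wells also contain fluconazole at 8 µg/ml as a sub-toxic cotreatment; 0% = median of DMSO wells and 100% = median of geldanamycin control wells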
Mdm2-MdmX inh = disrupts the human Mdm2-MdmX interaction; SaOS-2 split-luciferase Mdm2/MdmX complementation, luminescence; 3% of 330,000 active; O15151+Q00987; AID 485346; inhibition, % at 8 µM;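 active means inhibition of at least 50% at 8 µM in the primary screen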
Target sequence (O15151 whole entry, looked up): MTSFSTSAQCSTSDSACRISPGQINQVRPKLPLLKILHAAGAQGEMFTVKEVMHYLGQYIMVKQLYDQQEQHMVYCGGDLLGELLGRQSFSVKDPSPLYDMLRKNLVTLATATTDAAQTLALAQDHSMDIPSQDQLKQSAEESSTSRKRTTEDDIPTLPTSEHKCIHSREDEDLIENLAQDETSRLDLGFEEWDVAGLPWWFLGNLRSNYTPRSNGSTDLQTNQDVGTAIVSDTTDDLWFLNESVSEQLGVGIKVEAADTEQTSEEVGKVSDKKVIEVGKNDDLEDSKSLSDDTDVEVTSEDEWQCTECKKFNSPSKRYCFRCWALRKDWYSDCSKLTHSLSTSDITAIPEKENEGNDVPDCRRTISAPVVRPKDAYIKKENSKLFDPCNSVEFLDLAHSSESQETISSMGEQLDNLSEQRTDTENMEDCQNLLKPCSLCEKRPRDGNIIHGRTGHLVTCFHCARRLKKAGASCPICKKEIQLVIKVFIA
Target sequence (Q00987 whole entry, looked up): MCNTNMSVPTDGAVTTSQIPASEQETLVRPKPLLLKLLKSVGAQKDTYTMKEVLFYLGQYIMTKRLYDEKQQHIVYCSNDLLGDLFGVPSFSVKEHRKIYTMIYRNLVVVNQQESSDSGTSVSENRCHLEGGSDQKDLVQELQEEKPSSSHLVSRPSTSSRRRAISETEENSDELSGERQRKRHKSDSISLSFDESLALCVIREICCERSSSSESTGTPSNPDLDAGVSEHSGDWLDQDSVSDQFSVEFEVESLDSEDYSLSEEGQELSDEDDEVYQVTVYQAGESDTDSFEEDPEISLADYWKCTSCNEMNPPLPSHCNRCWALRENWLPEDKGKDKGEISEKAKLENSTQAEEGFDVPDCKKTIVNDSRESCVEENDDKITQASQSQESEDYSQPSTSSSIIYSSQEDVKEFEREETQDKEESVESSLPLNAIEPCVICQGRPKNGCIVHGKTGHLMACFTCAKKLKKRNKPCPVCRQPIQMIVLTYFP
Mdm2 MdmX conf = confirmation of human Mdm2/MdmX interaction inhibitors | shares compounds with Mdm2-MdmX inh | Mdm2-MdmX binding, luminescent assay | inhibition, % at 8 µM | 55% of 10,000 active; in the data active means inhibition above about 40%
Full FLuc ctr = counter-screen for Mdm2/MdmX inhibitors: full-length luciferase. SaOS-2 full-length luciferase counterscreen, luminescence. 77% of 6,200 active. shares compounds with Mdm2-MdmX inh. AID 504607. inhibition, % at 8 µM;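 active means mean inhibition at 8 µM reaching about 37%, which flags the compound as non-specific, limit read from the data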;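 further: p53-null SaOS-2 cells with luciferase driven by a doxycycline-inducible promoter; compound on cells about two nights before reading with doxycycline added after day one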
Starred values were filed as active, the others as inactive; ? = inconclusive; nt = no result given.

SMILES	Beta cell apopt	CSC inhib	MPTP inh	Calb FLC	Mdm2-MdmX inh	Mdm2 MdmX conf	Full FLuc ctr
NC(=O)c1ccc(NC(=O)CN2CCN(c3ccccc3)CC2)cc1	-4	-11	1	0	-2	nt	nt
CC(=O)O[C@H]1C(=O)[C@@]2(C)[C@H]([C@H](OC(=O)c3ccccc3)[C@]3(O)C[C@H](OC(=O)[C@H](O)[C@@H](NC(=O)c4ccccc4)c4ccccc4)C(C)=C1C3(C)C)[C@]1(OC(C)=O)CO[C@@H]1C[C@@H]2O	-15	63	-1	nt	65*	64*	57*
O=C(Nc1cccnc1)c1cc(F)c(F)cc1Cl	-5	-12	-2	4	21	nt	nt
COc1ccc(/C=N/NC(=O)c2nc(-c3ccccc3)n(-c3ccccc3)n2)c(O)c1	103*	nt	4	0	63*	66*	41*
Cc1ccc(-c2nn(-c3ccccc3)cc2NC(=O)CCl)cc1	-2	28	2	-26	66*	7	nt
CC(C)(C)OC(=O)N1CCC(NC(=O)c2[nH]cnc2C(=O)Nc2ccc(Cl)cc2)CC1	-8	89*	-1	nt	52*	53*	53*
COc1cccc2sc(Nc3nnc(-c4ccc(F)cc4)o3)nc12	26	107*	1	117*	64*	41*	67*
CSc1cc(-c2ccc(Cl)cc2)n(Cc2ccccc2)c(=O)c1C#N	9	61	7	4	98*	7	nt
CCCCOc1cccc(-c2cc(C(=O)NNC(=S)NCC)c3ccccc3n2)c1	24	12	43	32	45	nt	nt
CCCCNC(=O)c1nc(C2CCN(S(=O)(=O)c3ccccc3C(F)(F)F)CC2)oc1-c1cccc(C(F)(F)F)c1	nt	nt	-1	nt	nt	nt	nt
CCOC(=O)CC(NC(=O)CCc1c(C)nc2ncnn2c1C)c1ccc(C)cc1 (stereo not drawn)	5	-13	0	9	-11	nt	nt
COc1ccc(-c2csc(N(CCCN(C)C)C(=O)c3ccc(C)cc3)n2)cc1	-20	-7	4	0	26	nt	nt
Cc1cccc(/C=C/c2onc(C)c2[N+](=O)[O-])n1	-7	51	nt	-8	100*	71*	22
O=C(Nc1ccc2nc([C@H]3C[C@H](O)[C@@H](CO)O3)[nH]c2c1)NC(c1ccccc1)c1ccccc1	nt	nt	-1	nt	nt	nt	nt
Cc1ccc(CNC(=O)/C=C/c2c(Cl)cccc2Cl)cc1	-5	6	1	-15	55*	8	nt
CC(OC(=O)c1ccc(S(=O)(=O)N2CCCCC2)cc1)C(=O)Nc1ccc(C(N)=O)cc1 (stereo not drawn)	nt	nt	-3	nt	54*	-16	nt
COc1ccc(/C=C/c2nc(-c3ccccc3O)n(-c3ccccc3)n2)cc1	0	12	4	2	-3	nt	nt
CCOc1ccc(Oc2nc(NCC(C)C)nc(OC)n2)nn1	-2	-19	1	-7	22	nt	nt
CCN(CC)c1ccc2c(C)c(Cl)c(=O)oc2c1	7	-7	-2	2	-14	nt	nt
COc1ccc(NC(=O)CSc2ccc3c4c(cccc24)C(=O)c2ccccc2-3)cc1	-12	-21	8	3	58*	16	nt
COc1ccccc1N1CCN(C(=O)c2oc3ccc(F)cc3c2C)CC1	3	41	-2	47	34	nt	nt
CC1Cc2ccccc2N1S(=O)(=O)c1cccc(C(=O)N2CCN(c3ncccn3)CC2)c1 (stereo not drawn)	1	51	5	19	90*	89*	55*
COc1ccc(C(=O)Nn2c(SCC(=O)N3CCC(C)CC3)nc3ccccc3c2=O)cc1	16	11	5	?	59*	48*	142*
CCOc1ccccc1-n1c(SCC(=O)Nc2ccc(CC)cc2)nc2n[nH]c(C)c2c1=N	13	0	nt	-2	93*	11	nt
Cc1ccc(-c2nc(CSCC(=O)N3CCCC3)c(C)o2)cc1	-4	-4	2	29	14	nt	nt
SMILES	Beta cell apopt	CSC inhib	MPTP inh	Calb FLC	Mdm2-MdmX inh	Mdm2 MdmX conf	Full FLuc ctr
Cc1ccc(C)c(NC(=O)CCN2CCCC(C)C2)c1 (stereo not drawn)	-1	-11	0	-6	-5	nt	nt
N#C/C(=C(/O)CSc1ccccn1)c1nc2ccccc2s1	3	14	2	7	-6	nt	nt
NC(N)=N/N=C/c1ccc(OCc2ccccc2Cl)cc1	8	105*	9	-4	98*	67*	32
Cc1ccc(CN2CCC2(C)C(=O)NC2CCc3ccccc32)cc1 (stereo not drawn)	nt	nt	-1	nt	nt	nt	nt
C=CC[C@@H](CC(=O)N(CCO)Cc1ccccc1)C(=O)N[C@@H](COC(=O)[C@@H](CC=C)Cc1ccc(F)cc1)Cc1ccccc1	13	nt	0	nt	63*	12	nt
Cc1ccc2nc(C(Cl)(Cl)Cl)nc(N/N=C/c3ccncc3)c2c1	4	-9	-1	13	-1	nt	nt
COc1ccc(S(=O)(=O)N2CCOCC2)cc1NC(=O)c1cccc(Cl)c1	2	18	0	7	27	nt	nt
CC(C)(C)OC(=O)N1CCC[C@@H]1C(=O)NCc1ccccc1Cl	nt	nt	-1	nt	nt	nt	nt
O=C(Nc1ccc(Cl)c(S(=O)(=O)N2CCCC2)c1)c1cc(=O)[nH]c2ccccc12	-3	2	-1	nt	52*	10	nt
CCOc1ccc(N2C(=O)S/C(=C\c3cc(OC)c(OC)c(OC)c3)C2=O)cc1	10	4	4	-12	53*	14	nt
Cc1ccc(N(CC(=O)Nc2ccc(Br)c(C)c2)S(=O)(=O)c2c(C)[nH]c(=O)[nH]c2=O)cc1	-7	-12	1	1	13	nt	nt
O=C(CN1c2ccccc2Sc2ccccc21)N/N=C/c1ccc(Cl)cc1Cl	0	25	-1	8	42	nt	nt
CCN1CCN(CCCNC(=O)c2ccc3c(c2)N(Cc2ccc(C)cc2)CCS3)CC1	5	-1	-1	8	51*	6	nt
Cc1cc(C)c2nc(N3CCC(C(=O)NCCCN4CCCCC4)CC3)sc2c1	7	-2	0	42	84*	43*	46*
CC(C)(C)c1cc(C(=O)N/N=C/c2ccccc2O)n(-c2ccccc2)n1	85*	117*	4	-10	70*	77*	29
COc1ccc2c(CC(=O)NC(Cc3ccc(Cl)cc3)C(=O)O)cc(=O)oc2c1C (stereo not drawn)	2	7	1	9	-4	nt	nt
Cc1nnc2c3ccccc3c(-c3cccs3)nn12	-7	-5	-1	-25	54*	35	53*
